About 79,000 compounds went through this panel and 15% of them were active in at least one assay; those are over-represented in the sample as a whole. Values without a mark were called inactive. Activity calls are given as the source filed them. Cut-off read from the data, not from the text of the source: active = growth inhibition above about 70%; inactive = the rest.
Key:
[1] = NCI Yeast Anticancer Drug Screen. Data for the rad50 strain (AID 155);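 note: 0% = growth of vehicle-only cultures of the same strain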; conditions: S. cerevisiae rad50 strain growth inhibition, hits give high values
Outline: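 Compounds were tested on a yeast strain with an engineered DNA damage repair alteration; the reported value is growth inhibition normalised to vehicle treatment.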

[2] = NCI Yeast Anticancer Drug Screen. Data for the mec2-1 strain (AID 157); conditions: S. cerevisiae mec2-1 strain, hits give high values
Outline: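 Compounds were applied to mec2-1 yeast cells. Their growth was then compared with that of vehicle-treated cultures to give growth inhibition.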

[3] = NCI Yeast Anticancer Drug Screen. Data for the sgs1 mgt1 strain (AID 161);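 note: 0% = growth of cultures given vehicle only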; conditions: S. cerevisiae sgs1 mgt1 strain, hits give high values
Outline: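 Growth of a repair-deficient yeast mutant was monitored after compound treatment and expressed as inhibition relative to vehicle-treated cultures.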

[4] = NCI Yeast Anticancer Drug Screen. Data for the cln2 rad14 strain (AID 165);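 note: 0% = growth equal to vehicle treated cultures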; conditions: S. cerevisiae cln2 rad14 strain, hits give high values
Outline: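 Strain: cln2 rad14 yeast, altered in cell cycle control and DNA damage repair. Read-out: growth inhibition vs vehicle.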

[5] = NCI Yeast Anticancer Drug Screen. Data for the bub3 strain (AID 167); conditions: S. cerevisiae bub3 mutant strain, hits give high values
Outline: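 Growth of a checkpoint-deficient yeast mutant is measured after compound exposure. Values represent inhibition relative to vehicle.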

[6] = NCI Yeast Anticancer Drug Screen. Data for the mlh1 rad18 strain (AID 175); conditions: S. cerevisiae mlh1 rad18 strain growth inhibition, hits give high values
Outline: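 A repair-deficient yeast strain is exposed to test compound, and growth is scored relative to vehicle-treated controls.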

[7] = at 5.0 µM (retest, dose inferred, filed as 0.5)
[8] = at 50.0 µM (retest, dose inferred, filed as 5.0)

Cc1cc(NC(=S)SCc2ccc3c(c2)OCO3)ccc1Cl
growth inhibition [1, 7]: 31%
growth inhibition [1, 8]: 98% (active)
growth inhibition ([1]; at 50.0 µM): 91.5% (active)
growth inhibition [2, 7]: 16%
growth inhibition [2, 8]: 99% (active)
growth inhibition ([2]; at 50.0 µM): 91.8% (active)
growth inhibition [3, 7]: 44%
growth inhibition [3, 8]: 98% (active)
growth inhibition ([3]; at 50.0 µM): 91.5% (active)
growth inhibition [4, 7]: 38%
growth inhibition [4, 8]: 98% (active)
growth inhibition ([4]; at 50.0 µM): 89.7% (active)
growth inhibition [5, 7]: 52%
growth inhibition [5, 8]: 99% (active)
growth inhibition ([5]; at 50.0 µM): 91% (active)
growth inhibition [6, 7]: 24%
growth inhibition [6, 8]: 97% (active)
growth inhibition ([6]; at 50.0 µM): 90.2% (active)

CCOC(=O)C(Cc1cc(I)c(Oc2ccc(OC)cc2)c(I)c1)NC(C)=O (stereo not given)
growth inhibition [1, 7]: 36%
growth inhibition [1, 8]: 92% (active)
growth inhibition ([1]; at 50.0 µM): 86.8% (active)
growth inhibition [2, 7]: 28%
growth inhibition [2, 8]: 96% (active)
growth inhibition ([2]; at 50.0 µM): 83.2% (active)
growth inhibition [3, 7]: 41%
growth inhibition [3, 8]: 97% (active)
growth inhibition ([3]; at 50.0 µM): 69%
growth inhibition [4, 7]: 23%
growth inhibition [4, 8]: 95% (active)
growth inhibition ([4]; at 50.0 µM): 89.3% (active)
growth inhibition [5, 7]: 39%
growth inhibition [5, 8]: 96% (active)
growth inhibition ([5]; at 50.0 µM): 87.9% (active)
growth inhibition [6, 7]: 38%
growth inhibition [6, 8]: 95% (active)
growth inhibition ([6]; at 50.0 µM): 87.8% (active)

Nc1nc(-c2ccc3c(c2)Sc2ccccc2O3)cs1
growth inhibition [1, 7]: 18%
growth inhibition [1, 8]: 99% (active)
growth inhibition ([1]; at 50.0 µM): 67.6%
growth inhibition [2, 7]: 39%
growth inhibition [2, 8]: 100% (active)
growth inhibition ([2]; at 50.0 µM): 65.3%
growth inhibition [3, 7]: 57%
growth inhibition [3, 8]: 99% (active)
growth inhibition ([3]; at 50.0 µM): 91.3% (active)
growth inhibition [4, 7]: 7%
growth inhibition [4, 8]: 99% (active)
growth inhibition ([4]; at 50.0 µM): 78.1% (active)
growth inhibition [5, 7]: 11%
growth inhibition [5, 8]: 99% (active)
growth inhibition ([5]; at 50.0 µM): 86.7% (active)
growth inhibition [6, 7]: 57%
growth inhibition [6, 8]: 99% (active)
growth inhibition ([6]; at 50.0 µM): 93.7% (active)

S=c1nc(/C=C/c2ccc(Cl)c(Cl)c2)[nH][nH]1
growth inhibition [1, 7]: 29%
growth inhibition [1, 8]: 68%
growth inhibition ([1]; at 50.0 µM): 79.5% (active)
growth inhibition [2, 7]: 28%
growth inhibition [2, 8]: 51%
growth inhibition ([2]; at 50.0 µM): 44.8%
growth inhibition [3, 7]: 27%
growth inhibition [3, 8]: 51%
growth inhibition ([3]; at 50.0 µM): 65.2%
growth inhibition [4, 7]: 31%
growth inhibition [4, 8]: 42%
growth inhibition ([4]; at 50.0 µM): 65%
growth inhibition [5, 7]: 33%
growth inhibition [5, 8]: 67%
growth inhibition ([5]; at 50.0 µM): 83.7% (active)
growth inhibition [6, 7]: 39%
growth inhibition [6, 8]: 71% (active)
growth inhibition ([6]; at 50.0 µM): 22.6%

O=C1OC(c2ccccc2)(c2ccccc2)Cc2ccccc21
growth inhibition [1, 7]: -4%
growth inhibition [1, 8]: 20%
growth inhibition ([1]; at 50.0 µM): 94% (active)
growth inhibition [2, 7]: -9%
growth inhibition [2, 8]: -4%
growth inhibition ([2]; at 50.0 µM): 96% (active)
growth inhibition [3, 7]: -7%
growth inhibition [3, 8]: -16%
growth inhibition ([3]; at 50.0 µM): 91% (active)
growth inhibition [4, 7]: -4%
growth inhibition [4, 8]: 7%
growth inhibition ([4]; at 50.0 µM): 91.3% (active)
growth inhibition [5, 7]: -27%
growth inhibition [5, 8]: -13%
growth inhibition ([5]; at 50.0 µM): 90.8% (active)
growth inhibition [6, 7]: -21%
growth inhibition [6, 8]: 8%
growth inhibition ([6]; at 50.0 µM): 94.8% (active)

O=C(CBr)c1cccc(OC(=O)c2ccccc2)c1
growth inhibition [1, 7]: 91% (active)
growth inhibition [1, 8]: 99% (active)
growth inhibition ([1]; at 50.0 µM): 44.2%
growth inhibition [2, 7]: 91% (active)
growth inhibition [2, 8]: 98% (active)
growth inhibition ([2]; at 50.0 µM): 26.1%
growth inhibition [3, 7]: 100% (active)
growth inhibition [3, 8]: 99% (active)
growth inhibition ([3]; at 50.0 µM): 68%
growth inhibition [4, 7]: 88% (active)
growth inhibition [4, 8]: 99% (active)
growth inhibition ([4]; at 50.0 µM): 29.9%
growth inhibition [5, 7]: 99% (active)
growth inhibition [5, 8]: 99% (active)
growth inhibition ([5]; at 50.0 µM): 56.2%
growth inhibition [6, 7]: 90% (active)
growth inhibition [6, 8]: 99% (active)
growth inhibition ([6]; at 50.0 µM): 16.1%

Cn1c(Sc2ccc(-c3cccnc3)n2C)ccc1-c1cccnc1
growth inhibition [1, 7]: 11%
growth inhibition [1, 8]: 91% (active)
growth inhibition ([1]; at 50.0 µM): 97.8% (active)
growth inhibition [2, 7]: -12%
growth inhibition [2, 8]: 92% (active)
growth inhibition ([2]; at 50.0 µM): 98.7% (active)
growth inhibition [3, 7]: -7%
growth inhibition [3, 8]: 97% (active)
growth inhibition ([3]; at 50.0 µM): 97.5% (active)
growth inhibition [4, 7]: -15%
growth inhibition [4, 8]: 77% (active)
growth inhibition ([4]; at 50.0 µM): 98.1% (active)
growth inhibition [5, 7]: -19%
growth inhibition [5, 8]: 96% (active)
growth inhibition ([5]; at 50.0 µM): 97.8% (active)
growth inhibition [6, 7]: -5%
growth inhibition [6, 8]: 95% (active)
growth inhibition ([6]; at 50.0 µM): 97.3% (active)

CCN(CC)CCNc1ccc2ncn3c4c(OC)ccc(=O)c4c(O)c1c23
growth inhibition [1, 7]: 24%
growth inhibition [1, 8]: 96% (active)
growth inhibition ([1]; at 50.0 µM): 25.4%
growth inhibition [2, 7]: 9%
growth inhibition [2, 8]: 65%
growth inhibition ([2]; at 50.0 µM): 19.9%
growth inhibition [3, 7]: 3%
growth inhibition [3, 8]: 54%
growth inhibition ([3]; at 50.0 µM): 22.6%
growth inhibition [4, 7]: -1%
growth inhibition [4, 8]: 29%
growth inhibition ([4]; at 50.0 µM): -1.95%
growth inhibition [5, 7]: 9%
growth inhibition [5, 8]: 19%
growth inhibition ([5]; at 50.0 µM): -13.1%
growth inhibition [6, 7]: 9%
growth inhibition [6, 8]: 83% (active)
growth inhibition ([6]; at 50.0 µM): 4.65%

O=C(C1=NNC(c2ccccc2)C1C(=O)c1ccccc1)c1ccccc1 (stereo not given)
growth inhibition [1, 7]: -1%
growth inhibition [1, 8]: 82% (active)
growth inhibition ([1]; at 50.0 µM): 74.8% (active)
growth inhibition [2, 7]: -7%
growth inhibition [2, 8]: 65%
growth inhibition ([2]; at 50.0 µM): 30.6%
growth inhibition [3, 7]: 2%
growth inhibition [3, 8]: 84% (active)
growth inhibition ([3]; at 50.0 µM): 79% (active)
growth inhibition [4, 7]: 2%
growth inhibition [4, 8]: 67%
growth inhibition ([4]; at 50.0 µM): 67%
growth inhibition [5, 7]: -10%
growth inhibition [5, 8]: 86% (active)
growth inhibition ([5]; at 50.0 µM): 75% (active)
growth inhibition [6, 7]: 4%
growth inhibition [6, 8]: 86% (active)
growth inhibition ([6]; at 50.0 µM): 81.2% (active)

CC(c1ccccc1)C(C(=O)O)(c1ccccc1)c1ccccc1 (stereo not given)
growth inhibition [1, 7]: 80% (active)
growth inhibition [1, 8]: 4%
growth inhibition ([1]; at 50.0 µM): 99.4% (active)
growth inhibition [2, 7]: 76% (active)
growth inhibition [2, 8]: 7%
growth inhibition ([2]; at 50.0 µM): 99.3% (active)
growth inhibition [3, 7]: 61%
growth inhibition [3, 8]: 26%
growth inhibition ([3]; at 50.0 µM): 99.7% (active)
growth inhibition [4, 7]: 81% (active)
growth inhibition [4, 8]: 12%
growth inhibition ([4]; at 50.0 µM): 99.3% (active)
growth inhibition [5, 7]: 76% (active)
growth inhibition [5, 8]: -3%
growth inhibition ([5]; at 50.0 µM): 99.5% (active)
growth inhibition [6, 7]: 84% (active)
growth inhibition [6, 8]: 8%
growth inhibition ([6]; at 50.0 µM): 99.3% (active)
